# PvdQ acylase – P. aeruginosa PvdQ acylase inhibitors, primary screen, biochemical, fluorescence, plate reader and imaging, single point. PvdQ acylase [Pseudomonas aeruginosa LESB58]. purified PvdQ acylase. inhibition, % at 10 µM. 340,000 compounds, 0.063% hits. AID 488965, 2010; in the data active means inhibition above about 30%, passing the limit was not always enough; inconclusive means no clear call, values can overlap the other calls;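 further: 0% = vehicle neutral wells and 100% = reference inhibitor wells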
# C2C12 statin – suppressors of statin myotoxicity in C2C12 myotubes, primary screen, cell-based, single point, plate reader. 330,000 compounds, 0.78% hits. C2C12 myotubes + simvastatin, ATP luminescence, 48 h; scaled: DMSO 0, geranylgeraniol control 100. rescue of ATP level, % at 7.49 µM;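 active means mean ATP rescue above about 67%, or every replicate alone reaching that limit, limit read from the data, passing the limit was not always enough; inconclusive means no clear call, values can overlap the other calls; inactive means mean under the limit and some replicate under it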;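 further: myotubes were challenged with 10 µM simvastatin during compound exposure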
# DENV2 CPE rescue – inhibitors of DENV2 cytopathic effect, primary screen, cell-based, plate reader, single concentration; DENV2-infected cells, cytopathic effect rescue; 350,000 compounds, 1.7% hits; CPE inhibition, % at 9.99 µM; in the data active means CPE inhibition above about 20%, passing the limit was not always enough; inconclusive means no clear call, values can overlap the other calls; tested in BHK-21 cells;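 further: 0% = median of neutral control wells and 100% = median of positive control wells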
# miR122 inh – miR-122 Renilla sensor signal increase in Huh7, primary screen, miR-122 inhibitor project, cell-based, single point, plate reader | Huh7 miR-122 Renilla luciferase sensor, 48 h; neutral wells = 0, positive control = 100 | activation (reporter increase), % at 12.5 µM | 340,000 compounds, 0.3% hits;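 active means mean replicate activation score at least 90 and every replicate individually at or above 90; inconclusive means only one of the two criteria met; inactive means neither criterion met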;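 further: higher luciferase means less miR-122 activity so hits act as miR-122 inhibitors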
# PGC1a acetyl inh – inhibitors of PGC1a acetylation signal, primary screen, cell-based, U2OS, AlphaScreen, inhibitor mode. AlphaScreen anti-acetyl-lysine; with virally co-expressed GCN5 acetyltransferase. inhibition, % at 15.6 µM. 350,000 compounds, 0.17% hits. AID 651687, 2012;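 active means every replicate shows inhibition of at least 40%; inconclusive means mean inhibition at least 40% but some replicate below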;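 further: 0% = neutral control wells and 100% = positive control wells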
# An asterisk follows results filed as active; ? = inconclusive; · = no result given; ! = a repeat was not active; [ ] = remark or other dose. Hits are enriched below; roughly 2.2% of the tested compounds scored in any of these assays.
SMILES,PvdQ acylase,C2C12 statin,DENV2 CPE rescue,miR122 inh,PGC1a acetyl inh
COCC(=O)Nc1ccc2c(c1)OC[C@@H](C)NC[C@H](C)[C@H](OC)CN(C)C2=O,·,12.0,30.0*,0.8[16.7 µM],·
Cc1cc(S(=O)(=O)N(Cc2ccccc2F)C2CC2)ccc1-n1cnnn1,-12.6,-2.4,3.9,143.2*,-24.7
C[C@H](CO)N1C[C@H](C)[C@@H](CN(C)Cc2ccncc2)Oc2ccc(N(C)C)cc2C1=O,·,8.4,47.3*,16.1[16.7 µM],23.3
CC(=O)C[C@H]1c2cc(C(F)(F)F)ccc2S(=O)(=O)N1C1CCCCC1,-10.5,-0.3,-10.7,117.8*,3.1
N#CC(c1ccc(Cl)nn1)c1c(F)cccc1Cl (stereo not given),66.4*,·,-1.6,·,-5.1
COc1cc2cc(CCCOC(=O)CCC(=O)O)oc(=O)c2cc1OC,11.2,-0.1,28.1*,0.8,7.1
CCN(C[C@H]1[C@H](c2ccc(-c3ccccc3)cc2)[C@H](CO)N1C(C)=O)C(C)=O,·,-7.2,16.4,-6.2[16.7 µM],-0.3
CO[C@H]1CN(C)C(=O)c2ccc(NS(=O)(=O)CC(F)(F)F)cc2OC[C@@H](C)NC[C@H]1C,·,-2.2,13.2,·,4.4
Cc1cc(S(=O)(=O)Nc2ccc3ccccc3c2)c(C)s1,-7.4,-19.0,·,539.6*,-58.3
CN1C(=O)c2cc(NC(=O)Cc3cccs3)ccc2OC[C@@H]2O[C@H](CC(=O)NCc3ccc(-c4ccccc4)cc3)CC[C@@H]21,·,-1.9,-5.8,188.3*[16.7 µM],-3.8
Cc1cc2c(c(=O)n1CCN(C)C)C(c1ccc(Br)cc1)C(C#N)=C(N)O2 (stereo not given),-14.4,-11.2,·,·,·
COc1ccc2c3c([nH]c2c1)[C@@H](CO)N(C(=O)NC(C)C)CC31CN(C(=O)NC(C)C)C1,·,·,46.9*,·,·
CN1C(=O)c2cc(NC(=O)NCc3ccccc3)ccc2OC[C@H]2O[C@@H](CC(=O)NCC3CCCCC3)CC[C@H]21,·,-5.7,-6.7,6.7[16.7 µM],-13.7
C#CCN(C[C@@H]1[C@@H](OC(=O)NCc2ccco2)[C@@H](OC(=O)NCc2ccco2)Cn2c(=O)ccc(=O)n21)S(=O)(=O)c1ccc(C)cc1,·,-11.9,-8.7,-5.2,-23.3
CCCCn1nc(C(=O)Nc2ccc3c(c2)OCO3)c2ccccc2c1=O,-13.1,-6.7,36.2*,-0.5,13.8
CN1C(=O)[C@H]2[C@@H](/C=C/c3ccccc3)N3C(=O)CN(CCO)C(=O)[C@@]3(Cc3ccccc3)[C@H]2C1=O,4.9,7.9,9.2,-4.5,0.1
COc1ccc(Cl)cc1NS(=O)(=O)c1ccc(OC)c(OC)c1,-2.8,1.5,·,36.3,·
COCCNC(=O)C[C@H]1CC[C@H]2[C@@H](COC[C@@H](O)CN2S(=O)(=O)c2ccccc2F)O1,·,-4.9,5.1,5.7[16.7 µM],10.0
COc1ccc2c3c([nH]c2c1)[C@H](CO)N(C(=O)NC(C)C)CC31CN(C(=O)C2CCCCC2)C1,·,·,?,·,2.6
CCC(=O)N1C[C@H](C)[C@H](OC)CN(C)C(=O)c2cc(NC(=O)NC3CCCC3)ccc2OC[C@@H]1C,·,·,38.9*,·,4.6
CCC(=O)Nc1ccc2c(c1)C(=O)N(C)C[C@@H](OC)[C@@H](C)CN(CC1CCOCC1)[C@@H](C)CO2,·,-4.5,·,14.0[16.7 µM],0.0
Cc1ccc(C(=O)NCCSc2ccc(Cl)cc2)cc1S(=O)(=O)Nc1ccccc1,1.1,11.0,3.8,130.9*,·
Nc1c(C(=O)NCc2ccco2)nnn1CC(=O)Nc1ccccc1,-14.3,96.9*,·,-1.8,2.5
COc1ccc2c3c([nH]c2c1)[C@H](CO)N(C(=O)Nc1cccc(F)c1)CC31CN(CC2CC2)C1,·,·,24.8*,·,-4.2
O=C(C[C@@H]1C=C[C@H](NC(=O)c2ccc(F)cc2)[C@@H](CO)O1)NCCc1ccncc1,·,-12.5,2.4,·,-15.1
O=C(NC1CCCCC1)N1CC2(C1)[C@H](c1ccccc1)[C@@H](CO)N2CC1CC1,·,·,1.9,·,-0.9
C[C@H](CO)N1C[C@H](C)[C@@H](CN(C)C(=O)Nc2ccc(C(F)(F)F)cc2)Oc2c(NC(=O)C3CCCCC3)cccc2C1=O,-8.3,-24.7,22.1*!,6.2[16.7 µM],-0.7
COc1ccc(NC(=O)Nc2ccc3c(c2)[C@@H]2C[C@@H](CC(=O)NCc4ccccn4)O[C@H](CO)[C@@H]2O3)cc1,·,-0.6,3.2,1.2[16.7 µM],-1.3

# Screening data deposited in PubChem by Broad Institute.
